# Hits are enriched below; roughly 1.2% of the tested compounds scored in any of these assays.
# Rv3671c inh: Rv3671c serine protease inhibitors, primary screen, biochemical, fluorescence polarization, M. tuberculosis H37Rv. P9WHR9. inhibition, % at 5.96 µM. 0.048% of 320,000 active; in the data active means inhibition above about 38%;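 further: extracellular domain of Rv3671c used as enzyme; 0% = enzyme with DMSO and 100% = no enzyme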
# CCHF vOTU inh: CCHFV vOTU protease inhibitors, primary screen, biochemical, Pep-AMC substrate, fluorescence. 0.55% of 370,000 active. inhibition, % at 11.5 µM; in the data active means inhibition above about 30%; further: 0% = vehicle wells with enzyme and 100% = no enzyme wells
# Mtb betalactam: beta-lactam sensitization of Mtb H37Rv, H37Rv. 0.27% of 330,000 active. AID 434955, 2010. M. tuberculosis H37Rv growth with meropenem, percent inhibition. inhibition, % at 25 µM; call rule not given here;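 further: growth measured after seven days incubation then overnight dye step; 0% = bacteria only wells and 100% = bacteria with antibiotic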
# UGM FP inh: M. tuberculosis UGM enzyme inhibitors, primary screen, biochemical, fluorescence polarization, single point; UDP-galactopyranose mutase (Mycobacterium tuberculosis (strain ATCC 25618 / H37Rv)), …; purified UGM, fluorescence polarization probe displacement; inhibition, % at 10 µM; 0.06% of 320,000 active; AID 504406, 2011; in the data active means inhibition above about 10%, passing the limit was not always enough
# RecA splice inh: Mtb RecA intein splicing inhibitors, primary screen, biochemical, fluorescence, HTS. AID 2221, 2009. 0.75% of 290,000 active. inhibition, % (test concentration not listed). cell-free RecA intein splicing; in the data active means inhibition above about 30%;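 further: 0% = vehicle wells and 100% = reference inhibitor control wells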
# Target sequence (P9WHJ3 whole entry, looked up, canonical isoform): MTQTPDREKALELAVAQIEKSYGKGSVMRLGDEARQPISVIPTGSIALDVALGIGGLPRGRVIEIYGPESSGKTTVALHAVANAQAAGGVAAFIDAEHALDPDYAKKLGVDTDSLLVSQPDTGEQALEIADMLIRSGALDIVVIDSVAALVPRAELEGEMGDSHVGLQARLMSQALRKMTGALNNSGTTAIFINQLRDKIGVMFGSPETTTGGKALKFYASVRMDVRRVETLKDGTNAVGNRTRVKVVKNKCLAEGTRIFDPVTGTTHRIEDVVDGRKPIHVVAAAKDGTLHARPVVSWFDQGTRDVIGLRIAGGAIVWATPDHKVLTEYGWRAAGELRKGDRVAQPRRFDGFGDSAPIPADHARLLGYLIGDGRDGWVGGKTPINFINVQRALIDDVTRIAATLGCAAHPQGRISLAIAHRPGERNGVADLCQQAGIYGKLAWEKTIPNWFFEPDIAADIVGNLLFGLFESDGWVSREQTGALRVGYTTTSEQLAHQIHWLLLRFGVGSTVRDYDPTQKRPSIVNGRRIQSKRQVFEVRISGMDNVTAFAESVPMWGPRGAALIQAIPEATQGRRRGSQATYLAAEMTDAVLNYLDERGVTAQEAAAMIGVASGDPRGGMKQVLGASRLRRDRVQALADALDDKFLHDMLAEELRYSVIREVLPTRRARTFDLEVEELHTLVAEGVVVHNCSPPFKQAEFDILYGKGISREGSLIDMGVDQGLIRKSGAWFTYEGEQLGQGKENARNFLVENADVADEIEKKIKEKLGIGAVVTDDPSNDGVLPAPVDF
# Starred values were filed as active, the others as inactive; · = no result given.
SMILES,Rv3671c inh,CCHF vOTU inh,Mtb betalactam,UGM FP inh,RecA splice inh
COc1ccc2c(c1)CNC2CS(=O)(=O)NCCc1ccccc1 (stereo unspecified),·,0,·,·,·
CC(NCCS(=O)(=O)c1ccc(Cl)cc1)c1cccc(Cl)c1 (stereo unspecified),-13,6,4,-4,4
CCCCCn1c(=O)c(C(=O)Nc2ccccc2S(N)(=O)=O)c(O)c2ccccc21,-5,11,3,65*,-3
COc1ccc(-n2c(SCC(=O)c3ccc4ccccc4c3)nnc2-c2ccccc2)cc1,·,7,·,·,·
O=C(NC(=C(Cl)Cl)S(=O)(=O)c1ccc(Cl)cc1)c1ccccc1,2,16,0,0,30*
COc1cc(NC(=O)CSc2c3c(nc4ccccc24)CCC3)cc(OC)c1OC,-2,4,-5,-3,6
COc1ccc(CN(C)C(=O)CCl)cc1,·,-6,·,·,·
Cn1cc(/C=C2\C(=O)NC(=O)N(c3ccccc3)C2=O)c2ccccc21,-5,-14,98,14*,-3
O=S1(=O)c2ccc(N3CCC[C@H]3CO)cc2OCCCN1C1CC1,·,0,·,·,·
COc1ccccc1CNC(=O)NNC(=O)CCn1nc(C)c([N+](=O)[O-])c1C,·,-1,·,·,·
COc1ccc(OC)c(-c2nnc3n2N=C(c2ccc(OC)c(OC)c2)CS3)c1,13,18,7,5,·
COc1ccc(CCn2c(=N)c(S(=O)(=O)c3ccc(C)cc3)cc3c(=O)n4ccccc4nc32)cc1,1,10,8,21*,-14
O=C(c1ccco1)N1CCN(c2nc(C3CC3)nc3sc4c(c23)CCCC4)CC1,-2,·,99,-1,38*
Cc1nc2ccccc2c2c1C(=O)N(c1cccc(C(=O)O)c1)C2=O,1,2,6,-1,45*
CCOC(=O)N1C(=O)C[C@](Sc2ccc(OC)cc2)(C(=O)N2CCOCC2)[C@H]1c1ccc(OC)cc1,·,-1,·,·,·
CCOC(=O)c1nn(-c2ccc(C)cc2)c(=O)c2c(N)scc12,-21,21,-1,3,35*
Cc1ccc(Cn2cc(CN3[C@@H](Cc4ccccc4)COc4cc(Br)ccc4S3(=O)=O)nn2)cc1,·,14,·,·,·
Cc1ccc(-c2cc(-c3nnc(SCC(=O)Nc4ccc(OCc5ccccc5)cc4)n3N)[nH]n2)cc1,·,-4,·,·,·
Cc1nc2ccccc2c2c1C(=O)N(C(C)C)C2=O,-6,-3,-7,-1,41*
C#CCOCCOCCOCCNc1nc(N2CCN(C(=O)CCCCCCCCCCNC(=O)[C@H](CCCCN)n3cc(C[C@@H](C)CC)nn3)CC2)nc(N2CCN(C(=O)CCCCCCCCCCNC(=O)[C@H](CCCCN)n3cc(C[C@@H](C)CC)nn3)CC2)n1,-13,·,65,-2,66*
CC(C)(C)c1ccc(-c2nnc(SCC3CCCCO3)n2-c2ccc(Cl)cc2)cc1 (stereo unspecified),·,16,·,·,·
Cc1ccc(-c2cc(C(F)F)nc(S(C)(=O)=O)n2)cc1,-3,13,99,1,46*
N#CC1=C(N)Oc2n[nH]c(-c3cccnc3)c2C1c1cc(F)ccc1F (stereo unspecified),-10,-1,0,-2,0
Cc1nnc(Sc2cc(NCCO)c([N+](=O)[O-])c3nonc23)s1,·,29,·,·,93*
CCOC(=O)c1ccc([N+](=O)[O-])c(CS(=O)(=O)c2ccc(Cl)cc2)c1,-2,-7,3,2,1
SMILES,Rv3671c inh,CCHF vOTU inh,Mtb betalactam,UGM FP inh,RecA splice inh
Cc1ccc(-n2c(Cc3cccs3)nnc2SCc2ccc(C#N)cc2)cc1,·,4,·,·,·
O=C(C[C@H]1C/C=C\C[C@@H](Cc2ccc(F)cc2)C(=O)O[C@H](c2ccccc2)CNC1=O)N[C@@H](CO)Cc1ccccc1,-12,2,4,-1,·
COC(CN(C(=O)CCl)C(C(=O)NC1CCCCC1)c1ccc(C)cc1)OC (stereo unspecified),-5,6,-4,0,32*
Cc1cc(C)c(S(=O)(=O)/N=C2/C=C(Sc3ncn[nH]3)C(=O)c3ccccc32)cc1C,-180,118*,9,3,·
Cc1ccc(-n2nc(C)c(NC(=O)CCl)c2C)cc1C,1,-16,97,1,42*
COc1cc(Cl)cc(C(c2c(C(=O)O)[nH]c3ccccc23)c2c(C(=O)O)[nH]c3ccccc23)c1O,10,25,3,8,0
Cc1ccc(C)c(C(=O)COC(=O)c2cccc(N3C(=O)c4c(C)nc5ccccc5c4C3=O)c2)c1,0,-2,-6,4,1
Cc1cc(O)c(Sc2ncn[nH]2)cc1NS(=O)(=O)c1ccc(Cl)cc1,-8,-3,0,3,·
C/C(=C\c1ccco1)C1C(C#N)=C(N)Oc2n[nH]c(-c3ccc(C)cc3)c21 (stereo unspecified),-10,5,-2,-1,21
Cn1c(=O)c2nncnc2n(C)c1=O,1,15,-6,1,1
COCCCN1C(=O)[C@H](CC(=O)N2CCCCC2)[C@]2(C(=O)OC)CCCCC=C12,·,3,·,·,·
CC(C)c1[nH]nc2c1C(c1cccc(OC(=O)N3CCOCC3)c1)C(C#N)=C(N)O2 (stereo unspecified),-1,-1,-2,4,45*
O=c1c(Cl)c(NCCCO)cnn1-c1nc2ccccc2[nH]1,-2,1,85,-3,44*
COc1ccc(N2C(=O)c3cccc4c(N(C)CCO)ccc(c34)C2=O)cc1,·,-1,7,21*,-11
Cc1ccc(C(=O)Oc2ccc([N+](=O)[O-])cc2)cc1S(=O)(=O)N1CCCCCC1,1,2,4,1,30*
Cc1noc(C)c1CSCC(=O)Oc1ccc(N(C)S(=O)(=O)c2ccccc2)cc1,8,6,-6,3,38*
Cn1c2ccccc2c2cc(/C=N/NC(=O)c3cc(O)cc(O)c3)ccc21,-55,3,9,-5,-1
CCCc1cc(=O)[nH]c(SCC(=O)c2cc(C)n(CC(F)(F)F)c2C)n1,13,6,-12,-4,2
O=C(O)c1cccc(NC(=S)NC(NC(=O)c2cccc([N+](=O)[O-])c2)C(Cl)(Cl)Cl)c1 (stereo unspecified),-8,9,-2,-1,-5
Cc1nc2cc(NC(=O)N3CCN(c4ccccn4)CC3)ccc2o1,-5,-9,1,1,-3
Cc1ccc(-c2cc(-c3nnc(SCC(=O)N4c5ccccc5Sc5ccc(Cl)cc54)n3N)[nH]n2)cc1,·,3,·,·,·
CC(=O)C1=C(C)N(Cc2ccc(F)cc2)C(=S)NC1c1ccc(Cl)cc1 (stereo unspecified),·,9,·,·,·
CCC(=O)Nc1ccc(C(=O)CSc2nnc(-c3ccc(O)cc3)n2CC2CCCO2)cc1 (stereo unspecified),-3,4,-8,2,1

# From PubChem BioAssay
